Screening data: PubChem, National Center for Advancing Translational Sciences (NCATS)
Pf Dd2 growth = blocks in vitro growth of P. falciparum Dd2. P. falciparum Dd2 growth, SYBR Green, 72 h. Potency, µM (top dose mostly 28.9 µM), without a hit: top-dose activity, negative = inhibition, most hits filed as inhibitors. 4.3% of 120,000 active; active means well fitted inhibition curve with a large enough effect;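 further: plate controls were DMSO vehicle for no effect and reference drug for full effect; nearly all actives have a fitted effect of over 65% in size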
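Infected erythrocytes (Dd2, 0.3% parasitemia, 2.5% hematocrit final) are added to compound in RPMI-1640/Albumax II medium, grown 72 h at 37C in low oxygen, then lysed with saponin/Triton-X containing SYBR Green and read by fluorescence.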
* marks the source's active call; other numbers are inactive results; i = inactive; [ ] = another dose, or the depositor's remark. Only a selection was taken, and hits are over-represented in it overall. Potency means the concentration at half of the fitted maximal effect.

SMILES	Pf Dd2 growth
Clc1ccccc1C1(c2ccnc(NCc3ccccc3)n2)CCNCC1	4.47µM*
COc1ccc(CN2CC[C@H]3COC(=O)N3c3cc(C)ccc3C2)cc1	i
COc1ccccc1CCN1CCCC(CN(C)C(=O)Nc2ccccc2)C1 (stereo not given)	2.24µM*
CCn1c(CN2CCCCC2)nc2cc(NC(=O)COc3ccc(C(C)(C)C)cc3)ccc21	8.91µM*
Cc1cccc(CN2C[C@@H]3C(=O)N(CCCN4CCCC4=O)C(=O)[C@@H]3C2)c1	143.2%
COC1C(=O)N(C2CCN(Cc3cn(C)c4ccccc34)CC2)C12CCOCC2 (stereo not given)	i
CCC(Sc1nc2cc(OC)c(OC)cc2c2nc(-c3ccccc3)nn12)C(=O)Nc1cccc(C)c1 (stereo not given)	-2.5%
CCN1CCC2(Cc3ccccc3CN(C(=O)C3CCCC3)C2)C1 (stereo not given)	8.91µM*
COCCN1C(=O)c2ccccc2C(C(=O)Nc2nnc(C3CC3)s2)C12CCCCC2 (stereo not given)	7.94µM*
CNC(=O)[C@@H](c1ccccc1)N1CCC[C@H]1C(=O)NCC1CC1	-14.6%[44.1 µM]
CCCN1CCC2(Cc3ccccc3CN(C(C)=O)C2)C1 (stereo not given)	-3.2%
COc1cccc2sc(=NC(=O)c3ccc(S(=O)(=O)N4CCCCC4)cc3)n(C)c12	0.8%
Cc1nc(N2CCC(NC(=O)Cc3cccs3)CC2)cc(C(F)(F)F)n1	i
Cn1cc(CCC(=O)N2CCN(Cc3ccccc3)CC(O)C2)cn1 (stereo not given)	-18.8%
C=CCN1CCN(C(=O)[C@@H]2C[C@@H](O)CN2C2CCN(C(=O)c3cccc(OC)c3)CC2)CC1	-17.6%
Cc1ccc2nc(C3CCN(Cc4ccccc4)CC3)[nH]c(=O)c2c1	-5.4%
CC1=C[C@@H](CNC(=O)CC(C)(C)CC(=O)O)[C@H](C(C)C)C[C@H]1Cc1nc2ccc(F)cc2[nH]1	i
Cc1cc(C(=O)N(C)CC2CCCN(CCc3ccccc3F)C2)n[nH]1 (stereo not given)	-27.9%
CCN(C(=O)Cn1c(SCC(=O)NCc2ccccc2)nc2ccccc21)c1cccc(C)c1	-22.7%
COc1cccc(CN2CCOC[C@H](Oc3cccnc3)C2)c1	i
COc1ccc(C(=O)NC[C@@H]2C=C(C)[C@H](Cc3nnc(-c4ccncc4)o3)C[C@H]2C(C)C)cc1	3.55µM*
CCOc1ccccc1NC(=O)C1c2ccccc2C(=O)N(CCOC)C12CCCCC2 (stereo not given)	3.98µM*
Cc1cnc(CC2CCN(C(=O)NC(C)C)CC2)n1Cc1ccc(F)cc1	i
Cc1ccc2c(c1)c(=O)c(C(=O)c1ccncc1)cn2CC(=O)Nc1ccccc1Cl	i
CN1Cc2ccccc2NC(=O)C12CCNC2 (stereo not given)	10.2%[44.1 µM]
SMILES	Pf Dd2 growth
CN1CCN(c2nc3c(c(=O)[nH]2)CCN(Cc2cc(Cl)ccc2F)CC3)CC1	74.4%[5.79 µM]
Cc1cnc(C(=O)N[C@@H]2CCC[C@@H]2C(=O)NCCc2ccc(Cl)cc2)cn1	i
COc1cccc(C(=O)N2CCc3nc(C)nc(-c4ccc(Cl)cc4)c3CC2)c1	i
CCOc1cccc(CNC(=O)c2ccc(Cn3ccn4nc5c(c4c3=O)CCCC5)cc2)c1	i
CNc1nc2c(s1)C(c1cccc(F)c1)CC(=O)N2 (stereo not given)	-13.1%
O=C(c1ccccc1F)N1CCCC(c2noc(COc3ccccc3)n2)C1 (stereo not given)	-6.4%
O=C(NC1CCCN(c2cc(-c3ccccc3)[nH]n2)C1)c1ccc2[nH]ccc2c1 (stereo not given)	-4.6%
CCOCCN1C(=O)COC[C@@H]1[C@H](O)c1ccc(NC(=O)COc2ccccc2)cc1	-25.5%[44.1 µM]
O=C(NCc1ccc2c(c1)OCO2)c1ccc2c(c1)CC(=O)N2Cc1ccc(F)cc1	i
CC1(C)CC(CC(=O)N[C@H](Cc2ccccc2)C2CC(O)C2)CC(C)(C)N1 (stereo not given in full)	7.4%
Cc1ccc(C)c(S(=O)(=O)N(C)CC2CCOCC2)c1	-12.2%
CN(C)c1nc2c(c(=O)[nH]1)CCN(Cc1cccc(F)c1F)CC2	i[5.79 µM]
OC1CC(c2cc(NCC3(c4ccccc4)CCOCC3)ncn2)C1 (stereo not given)	-6.5%
COc1c[nH]c(CN2CCCC(CCc3ccccc3C(F)(F)F)C2)cc1=O (stereo not given)	8.91µM*
CCN(Cc1ccncc1)Cc1cn(-c2ccccc2)nn1	-15.0%
O=C(CCC[C@H]1NC[C@@H]2CC1CN(Cc1ccccc1)C2)N1CCCC1	-5.9%
Cc1noc(C)c1CN1CCOC[C@H](O)C1	19.7%[44.1 µM]
c1cc(-c2cc3c(ccn3Cc3ccncc3)c(N3CCOCC3)n2)cc(N2CCOCC2)c1	i
Cc1cc(=O)n(CC(=O)Nc2ccc(Cl)cc2)c(N2CCC(C)CC2)n1	11.2µM*
O=C(c1ccco1)N1CCCC(CCc2cccc(F)c2)C1 (stereo not given)	-10.0%
CCOC(=O)c1ccc(N2C(=O)Cc3cc(OCC)c(OCC)cc3C2c2ccccc2)cc1 (stereo not given)	39.8%
Cc1ccccc1C(=O)N(C)Cc1cccn1C	-13.2%[44.1 µM]
O=C(Cc1cccc(F)c1)Nc1ccc2ncnc(N3CCCCC3)c2c1	-13.5%
COc1ccc(CNC(=O)N2CC(N(C3CCOCC3)S(C)(=O)=O)C2)cc1	-23.1%
COCCNC(=O)CCc1c(C)nn(-c2ccccc2)c1Oc1ccc(F)cc1F	i
SMILES	Pf Dd2 growth
CCOc1ccc(CN2C(=O)c3ccccc3Sc3ccc(C(=O)NCc4ccc(C)cc4)cc32)cc1	12.6µM*
COc1ccc2[nH]cc(CCN=C(NC(=O)c3ccccc3C)Nc3nc(C)cc(C)n3)c2c1	8.91µM*
CCOC(=O)c1nc(Nc2ccc(OC)cc2)c2ccccc2n1	20.2%
Cc1ccc(C(=O)CSc2nc3cc(C(=O)NC4CCCC4)ccc3c(=O)n2CC2CCCO2)cc1 (stereo not given)	-16.6%
Cc1oc(-c2ccc(Cl)cc2)nc1CN1C(=O)CN=C(c2ccccc2)c2ccccc21	3.8%
c1cc(-c2noc([C@@H]3CCCN3Cc3ncc[nH]3)n2)cc(N2CCOCC2)n1	13.0%[44.1 µM]
CCCCOc1cccc(C(=O)N(Cc2cccs2)c2ccc(OC)cc2)c1	0.316µM*
COc1cccc(C(=O)N2CCC(N3C[C@H](O)C[C@H]3C(=O)NC3CC3)CC2)c1	-16.5%
COc1ccc(NC(=O)Cn2cc(C(=O)C3CCCCC3)c3ccccc32)cc1	-29.1%
COc1ccccc1CN1CCC(n2cc[nH]c2=O)CC1	5.7%[44.1 µM]
CCOc1ccc2c(c1)NC(c1ccc(OCC)c(OCC)c1)=NC(c1ccc(F)cc1)=N2	12.6µM*
Cc1ccccc1-c1ccnc(-c2nnc(C)n2Cc2ccccc2)c1	i
CCc1cc(N2CCOCC(O)(CN3CCCC3)C2)nc(N2CCCC2)n1 (stereo not given)	5.62µM*
O=C(NCc1ccco1)N1CC(n2cc(COc3ccccc3)nn2)C1	-12.2%
CN(C)c1cccc(-c2cnc3[nH]cc(CC(=O)N4CCOCC4)c3c2)c1	i
Cn1cc(CN2C[C@@H]3C[C@H]2C(=O)N(CC2CC2)c2ccccc2O3)c2ccccc21	-0.8%[44.1 µM]
COCCN(CCOC)S(=O)(=O)c1ccc(C(=O)Nc2sc3c(c2C(N)=O)CCCC3)cc1	8.3%
CN1CCC(N[C@@H]2CO[C@H](CNC(=O)C3CCCC3)[C@H]2O)CC1	2.6%[44.1 µM]
